# From PubChem BioAssay (NCATS)
# Records with an inconclusive call do not appear. Entries that show only a call come without a potency. A number with no mark means an inactive call. The source made the active and inactive calls. Calls follow the shape of the dose curve; as a rule, active = well fitted curve in the direction sought with a large enough effect; inconclusive = small, poorly fitted or top-dose-only effect, or another doubt; inactive = no such curve, though single readings can be large; an effect the other way counts as inactive or inconclusive.
# What was measured:
# [1] = target: Rap guanine nucleotide exchange factor 3 (Homo sapiens) (UniProt O95398); test: Confirmatory qHTS for antagonist of cAMP-regulated guanine nucleotide exchange factor 3 (EPAC1) (AID 1645880); also: nearly all actives have a fitted effect of over 55% in size; also: potency is read from the fitted curve at half-maximal effect
# Sequence of Rap guanine nucleotide exchange factor 3 (Homo sapiens) (O95398 whole entry, looked up): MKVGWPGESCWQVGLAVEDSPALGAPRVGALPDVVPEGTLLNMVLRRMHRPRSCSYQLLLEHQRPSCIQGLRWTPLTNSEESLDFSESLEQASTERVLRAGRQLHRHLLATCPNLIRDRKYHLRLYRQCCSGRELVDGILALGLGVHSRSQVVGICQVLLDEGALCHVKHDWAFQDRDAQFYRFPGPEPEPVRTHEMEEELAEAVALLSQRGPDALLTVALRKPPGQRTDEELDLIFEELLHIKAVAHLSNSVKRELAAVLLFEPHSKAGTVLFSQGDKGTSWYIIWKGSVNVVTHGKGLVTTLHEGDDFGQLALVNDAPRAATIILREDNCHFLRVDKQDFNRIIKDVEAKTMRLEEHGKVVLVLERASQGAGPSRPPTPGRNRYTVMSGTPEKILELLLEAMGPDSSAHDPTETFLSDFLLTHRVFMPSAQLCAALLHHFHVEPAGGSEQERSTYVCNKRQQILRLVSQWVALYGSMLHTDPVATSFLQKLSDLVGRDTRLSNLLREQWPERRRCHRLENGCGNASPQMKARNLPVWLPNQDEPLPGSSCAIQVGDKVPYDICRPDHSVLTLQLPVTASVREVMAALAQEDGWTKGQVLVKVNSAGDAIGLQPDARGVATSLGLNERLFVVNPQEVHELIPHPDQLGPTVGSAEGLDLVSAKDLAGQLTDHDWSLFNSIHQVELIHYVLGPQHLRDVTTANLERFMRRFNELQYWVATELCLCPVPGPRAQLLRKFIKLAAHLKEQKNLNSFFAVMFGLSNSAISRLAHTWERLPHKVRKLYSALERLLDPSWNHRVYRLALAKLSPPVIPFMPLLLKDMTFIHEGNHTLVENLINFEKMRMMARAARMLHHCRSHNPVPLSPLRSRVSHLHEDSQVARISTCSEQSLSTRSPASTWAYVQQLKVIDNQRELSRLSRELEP
# In short: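 Nucleotide exchange uses 100 nM EPAC1, 250 nM RAP1B-BODIPY-GDP and 50 uM GDP, with compounds in a concentration-titration series. After 5 min at room temperature, fluorescence (480 nm ex/540 nm em) is read every 5 min for 30 min. Data are normalized to control ATA and DMSO.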
# [2] = target: Rap guanine nucleotide exchange factor 3 (Homo sapiens) (UniProt O95398); test: Confirmatory qHTS for agonist of cAMP-regulated guanine nucleotide exchange factor 3 (EPAC1) (AID 1645881); also: nearly all actives have a fitted effect of over 75% in size; also: potency is read from the fitted curve at half-maximal effect;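 as to activation: EPAC1 catalysed release of BODIPY-GDP from Rap1B seen as fluorescence loss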
# [3] = target: Rap guanine nucleotide exchange factor 4 (Homo sapiens) (UniProt Q8WZA2); test: Confirmatory qHTS for agonist of cAMP-regulated guanine nucleotide exchange factor 4 (EPAC2) (AID 1645884);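 also: nucleotide exchange releases bodipy-GDP from Rap1 and this lowers its fluorescence; nearly all actives have a fitted effect of over 65% in size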; also: potency is read from the fitted curve at half-maximal effect
# Sequence of Rap guanine nucleotide exchange factor 4 (Homo sapiens) (Q8WZA2 whole entry, looked up): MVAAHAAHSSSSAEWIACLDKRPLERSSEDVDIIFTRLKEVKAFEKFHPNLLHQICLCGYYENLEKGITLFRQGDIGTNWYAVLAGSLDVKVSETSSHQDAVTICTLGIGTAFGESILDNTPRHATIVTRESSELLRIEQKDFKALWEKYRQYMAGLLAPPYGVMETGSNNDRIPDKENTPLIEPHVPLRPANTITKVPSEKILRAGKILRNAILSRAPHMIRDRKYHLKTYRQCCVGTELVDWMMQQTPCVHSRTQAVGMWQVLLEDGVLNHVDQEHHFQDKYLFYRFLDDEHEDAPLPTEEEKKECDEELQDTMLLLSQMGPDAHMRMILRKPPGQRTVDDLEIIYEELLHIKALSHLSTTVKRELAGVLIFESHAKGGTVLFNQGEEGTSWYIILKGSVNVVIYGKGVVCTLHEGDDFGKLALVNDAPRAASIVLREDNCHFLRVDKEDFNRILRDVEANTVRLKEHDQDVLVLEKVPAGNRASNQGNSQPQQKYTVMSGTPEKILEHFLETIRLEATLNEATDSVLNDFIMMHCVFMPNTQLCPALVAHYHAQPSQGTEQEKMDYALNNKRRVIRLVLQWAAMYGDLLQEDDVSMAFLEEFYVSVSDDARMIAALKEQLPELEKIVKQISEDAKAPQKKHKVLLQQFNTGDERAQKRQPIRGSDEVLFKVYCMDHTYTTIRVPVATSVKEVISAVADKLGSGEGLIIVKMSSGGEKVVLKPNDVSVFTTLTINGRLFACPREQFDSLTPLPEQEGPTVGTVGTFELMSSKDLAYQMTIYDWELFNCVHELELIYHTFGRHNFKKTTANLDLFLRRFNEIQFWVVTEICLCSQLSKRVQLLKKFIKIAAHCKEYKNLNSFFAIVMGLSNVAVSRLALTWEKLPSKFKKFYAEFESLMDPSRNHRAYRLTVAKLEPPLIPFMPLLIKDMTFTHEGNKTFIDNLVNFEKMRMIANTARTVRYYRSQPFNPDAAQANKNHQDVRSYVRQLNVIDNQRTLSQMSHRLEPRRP
# [4] = target: Rap guanine nucleotide exchange factor 4 (Homo sapiens) (UniProt Q8WZA2); test: Confirmatory qHTS for antagonist of cAMP-regulated guanine nucleotide exchange factor 4 (EPAC2) (AID 1645885); also: nearly all actives have a fitted effect of over 25% in size; also: potency is read from the fitted curve at half-maximal effect
# [5] = target: Rap guanine nucleotide exchange factor 3 (Homo sapiens) (UniProt O95398); test: Counterscreen qHTS for antagonist of cAMP-regulated guanine nucleotide exchange factor 3 (EPAC1) (AID 1645888);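 also: fluorescence loss as bound BODIPY-GDP is released from Rap1B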
# In short: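 Measured: fluorescence of BODIPY-GDP bound to Rap1B, which falls as exchange proceeds. Conditions include 50 uM competing GDP, 5 and 30 min reads, and a later cAMP challenge for antagonist detection.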
SMILES,Potency [1],Potency [2],Potency [3],Potency [4],Potency [5],activation [3],"activity change, negative = inhibition [5]",outcome [4]
CCOC(=O)N1CCN(C(=O)CSc2nnc(Cc3ccccc3)o2)CC1,inactive,inactive,inactive,inactive,inactive,,,
CC(=NNC(=O)c1ccccc1N)c1ccccc1O,2.51 µM (active),inactive,,inactive,,"0.484% [at 17.1 µM, percent relative to cAMP agonist control]",-1.34% [at 30.8 µM],
COc1cc(CNn2cnnc2)ccc1OCC(=O)NC(C)(C)C,inactive,inactive,inactive,inactive,inactive,,,
COCCNC(=O)CSc1nc2cc3c(cc2c(=O)n1CCCCCC(=O)NCc1ccc(OC)cc1)OCO3,inactive,inactive,inactive,inactive,inactive,,,
O=C1S/C(=C\c2ccc(N3CCOCC3)o2)C(=O)N1c1ccccc1,inactive,inactive,inactive,inactive,inactive,,,
CSC1=NC2(CCN(C(=O)NC3CCCCC3)CC2)N=C1c1ccc(C)cc1,inactive,inactive,inactive,inactive,inactive,,,
CC(C)c1ccc(C2NC(=O)c3c(sc4c3CCN(C)C4)N2)cc1 (stereo not given),inactive,inactive,inactive,inactive,inactive,,,
O=C(O)c1cc(N/N=C/c2ccncc2)ccc1Cl,inactive,inactive,,inactive,,"1.56% [at 17.1 µM, percent relative to cAMP agonist control]",-14% [at 30.8 µM],
CN(C)S(=O)(=O)c1cccc(-c2nn(-c3ccccc3)cc2/C=C2\SC(=S)NC2=O)c1,21.3 µM (active),inactive,inactive,42.6 µM (active),inactive,,,
CCOC(=O)c1c(C)nc2sc(C(N)=O)c(N)c2c1-c1ccccc1,inactive,inactive,,inactive,,"-0.736% [at 17.1 µM, percent relative to cAMP agonist control]",-13.8% [at 30.8 µM],
CC1CCN(c2ccc3c(c2)S(=O)(=O)c2ccccc2C3=O)CC1,inactive,112 µM (active),100 µM (active),inactive,inactive,,,
CCc1nc2ccc(C(=O)N(C)Cc3ccccc3)cn2c1N(CC)Cc1cccc(Br)c1,inactive,inactive,,inactive,,"3.66% [at 17.1 µM, percent relative to cAMP agonist control]",-21% [at 30.8 µM],
CN(C)C(CNS(=O)(=O)c1ccc(Cl)cc1)c1cccnc1 (stereo not given),inactive,inactive,inactive,inactive,inactive,,,
O=c1oc(-c2ccccc2NS(=O)(=O)c2ccccc2)nc2ccccc12,inactive,inactive,,inactive,,"2.35% [at 17.1 µM, percent relative to cAMP agonist control]",2.74% [at 30.8 µM],
CCN(CC)S(=O)(=O)c1cccc(-c2nnc(SCC(N)=O)n2C)c1,inactive,inactive,inactive,inactive,inactive,,,
CCC(C(=O)OCC(=O)Nc1cc(C)ccc1OC)c1ccccc1 (stereo not given),inactive,inactive,,inactive,,"3.82% [at 17.1 µM, percent relative to cAMP agonist control]",-13% [at 30.8 µM],
CCOc1ccc(-n2c(=O)[nH]cc(C(=O)Nc3ccc(OC)c(OC)c3)c2=O)cc1,inactive,inactive,inactive,inactive,inactive,,,
Cc1ccc2nc(NC(=O)CSc3nc(=O)n(CCCN(C)C)c4c3CCC4)sc2c1,inactive,inactive,,inactive,,"2.81% [at 17.1 µM, percent relative to cAMP agonist control]",-5.22% [at 30.8 µM],

SMILES,Potency [1],Potency [2],Potency [3],Potency [4],Potency [5],activation [3],"activity change, negative = inhibition [5]",outcome [4]
Cn1cc(CNCc2cn(C)nc2-c2ccc(C3CCCCC3)cc2)cn1,inactive,inactive,inactive,inactive,inactive,,,
Cc1cc(SCC(=O)c2ccc(O)c(O)c2)nc2ccccc12,14.1 µM (active),inactive,,inactive,,"11.2% [at 17.1 µM, percent relative to cAMP agonist control]",-6.86% [at 30.8 µM],
COc1cccc(CNC(=O)CCC(=O)N2CC(C)Sc3ccccc32)c1 (stereo not given),inactive,inactive,inactive,inactive,inactive,,,
Cc1cc(Nc2ccccc2)n(-c2nc3ccccc3[nH]2)n1,inactive,inactive,,inactive,,"5.09% [at 17.1 µM, percent relative to cAMP agonist control]",-0.198% [at 30.8 µM],
COc1ccc(Br)cc1CN(C)C(=O)c1ccccc1OCc1c(C)noc1C,inactive,inactive,inactive,inactive,inactive,,,
COc1cc(/C=C2\SC(=S)N(NS(=O)(=O)c3ccccc3)C2=O)cc(OC)c1OC,15.1 µM (active),inactive,inactive,inactive,inactive,,,
COc1ccc2c(c1)CC/C(=C\Nc1ccc3c(c1)OCO3)C2=O,inactive,112 µM (active),100 µM (active),inactive,inactive,,,
O=c1c(Cl)c(Cl)cnn1Cc1nnc(-c2ccccc2Br)o1,42.6 µM (active),inactive,inactive,inactive,inactive,,,
CN1CCN(C2=C(Cl)C(=O)c3ccccc3C2=O)CC1,25.1 µM (active),inactive,,inactive,,"11% [at 17.1 µM, percent relative to cAMP agonist control]",17.9% [at 30.8 µM],
CCCOc1cccc(C2C(C(=O)c3cccs3)=C(O)C(=O)N2Cc2cccnc2)c1 (stereo not given),inactive,inactive,,inactive,,"2.94% [at 17.1 µM, percent relative to cAMP agonist control]",-13.9% [at 30.8 µM],
O=C(/C=C/c1ccco1)Nc1ccc(Cl)c(-c2nc3cc(Cl)ccc3o2)c1,75.7 µM (active),inactive,inactive,inactive,inactive,,,
CCOc1cc(CNc2ccc(O)cc2)cc(Br)c1OCc1ccccc1,75.7 µM (active),inactive,inactive,,inactive,,,inactive [at 12.7 µM]
COc1cc(/C=C2/C(=O)NN(c3ccc(Cl)cc3)C2=O)ccc1OC(=O)c1ccco1,47.8 µM (active),inactive,inactive,inactive,inactive,,,
O=C(/C=C/c1ccccc1)c1cc(Br)ccc(=O)c1O,12 µM (active),inactive,inactive,inactive,inactive,,,
O=C(O)c1ccccc1NS(=O)(=O)c1ccc(NN=Cc2ccc(F)cc2)c([N+](=O)[O-])c1,26.9 µM (active),inactive,inactive,inactive,inactive,,,
COc1cccc(C2=NN(C(C)=O)C(c3cccs3)C2)c1 (stereo not given),inactive,inactive,inactive,inactive,inactive,,,
Fc1ccc(-c2noc3ncnc(N4CCN(c5ccccc5)CC4)c23)cc1,inactive,inactive,inactive,inactive,inactive,,,
